Screening results as filed in PubChem BioAssay.
ALR H2O2 inh: inhibitors of human ALR sulfhydryl oxidase, primary screen, biochemical, H2O2 detection, HRP-luminol luminescence, single point; inhibition, % (test concentration not listed); FAD-linked sulfhydryl oxidase ALR (Homo sapiens), P55789; 290,000 compounds, 3.8% hits; purified ALR, DTT oxidation;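 active = mean replicate inhibition above about 79%, with every replicate also reaching it, limit read from the data; inconclusive = only one of the two criteria met; inactive = mean below limit and not every replicate reaching it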
Target sequence (P55789 whole entry, looked up): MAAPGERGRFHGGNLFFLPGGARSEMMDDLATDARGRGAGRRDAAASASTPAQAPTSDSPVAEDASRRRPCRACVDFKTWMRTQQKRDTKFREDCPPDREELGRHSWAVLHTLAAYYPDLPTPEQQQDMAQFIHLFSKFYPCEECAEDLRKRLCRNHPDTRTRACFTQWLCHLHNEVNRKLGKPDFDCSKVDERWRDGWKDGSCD
CSC inhib: cancer stem cell viability inhibitors, primary screen, luminescence; 300,000 compounds, 1.1% hits; inhibition, % at 7.5 µM; cancer stem cell-like cells viability; in the data active = inhibition above about 75%; inconclusive = no clear call, values can overlap the other calls; tested in HMLE shEcad cells
PP1 inh: PP1-alpha phosphatase inhibitors, primary screen, counter-screen for PP5 inhibitor project, biochemical, fluorescence, OMFP substrate, single point. Serine/threonine-protein phosphatase PP1-alpha catalytic subunit (Homo sapiens), P62136. purified PP1alpha. inhibition, % at 6.7 µM. 320,000 compounds, 0.9% hits. AID 2235, 2010;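 active = inhibition above the mean inhibition of all tested compounds plus 3 SD, computed separately for each screening campaign, cut at about 15% in these data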
Target sequence (P62136 whole entry, looked up): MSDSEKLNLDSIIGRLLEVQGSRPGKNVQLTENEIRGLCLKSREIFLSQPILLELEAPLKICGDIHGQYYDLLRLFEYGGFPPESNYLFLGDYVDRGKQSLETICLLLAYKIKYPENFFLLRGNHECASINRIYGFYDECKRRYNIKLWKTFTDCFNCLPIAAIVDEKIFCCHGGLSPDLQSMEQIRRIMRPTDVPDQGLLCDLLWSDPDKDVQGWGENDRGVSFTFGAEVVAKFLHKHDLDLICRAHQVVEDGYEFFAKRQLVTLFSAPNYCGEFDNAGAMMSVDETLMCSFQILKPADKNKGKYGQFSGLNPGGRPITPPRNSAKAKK
Calb FLC: C. albicans growth inhibition with fluconazole, primary screen, CaCi-2 strain, Alamar Blue fluorescence; C. albicans CaCi-2 (fluconazole-resistant clinical isolate) + fluconazole, 48 h; AID 1979, 2009; 300,000 compounds, 0.57% hits; growth inhibition, % (concentration not given with the values);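 active = growth inhibition above about 58% in most replicates, limit read from the data, passing the limit was not always enough; inconclusive = exactly half the replicates above a set limit; inactive = most replicates below a set limit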;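 also: all wells also contain fluconazole at 8 µg/ml as a sub-toxic cotreatment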
PP5 primary: PP5 phosphatase inhibitors, primary screen, biochemical, fluorescence. purified PP5c, OMFP substrate fluorescence. inhibition, % at 6.7 µM. 320,000 compounds, 0.18% hits;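 active = inhibition above the campaign's mean inhibition across all tested compounds plus 3 SD, cut at about 9.5% in these data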
Numbers stand for hits; n = inactive; u = inconclusive; x = no result shown. An excerpt weighted towards active compounds, which were near 5.4% of everything screened.

SMILES | ALR H2O2 inh | CSC inhib | PP1 inh | Calb FLC | PP5 primary
Cc1ccc(N=C2NC(=O)CS2)cc1 | n | n | n | n | n
NC(=O)c1c(NC(=O)C2CC=CCC2C(=O)O)sc2c1CCCCC2 (stereo not drawn) | n | n | n | x | n
Oc1ccc(N=Nc2nc(-c3ccccc3)c(-c3ccccc3)[nH]2)cc1 | n | 189 | n | n | n
COc1ccccc1/C=N/NC(=O)CSc1ccc2ccccc2n1 | n | n | n | n | n
C=Cc1ccc(Cn2nc(-c3ccc(C)cc3)ccc2=O)cc1 | n | n | n | n | n
N#CC1=C(N)C(C#N)(C#N)C2(CCC3(CC2)OCCO3)C2CC3(CC=C12)OCCO3 (stereo not drawn) | n | n | n | n | n
COC(=O)c1ccc2[nH]c3c(c2c1)CC(C)CC3 (stereo not drawn) | 93 | n | n | n | n
Cc1[nH]c2ccccc2c1-c1csc(NC(=O)CSCC(=O)O)n1 | 100.0 | n | n | n | n
CC1CC1C(=O)Nc1nc2ccc(Cl)cc2s1 (stereo not drawn) | n | n | n | n | n
CC(=O)N1CCc2cc(S(=O)(=O)Nc3ccc(C)cc3C)ccc21 | n | n | n | n | n
CCOc1cc(C2CC(=O)NC3=C2C(=O)C(C(=O)OC)C(C)C3)cc(Br)c1O (stereo not drawn) | n | n | n | n | n
CCN1C(=O)/C(=C\c2ccc(F)cc2)N=C1SCC(=O)NCc1ccco1 | 95.3 | n | n | n | n
O=S1(=O)N=C(Nc2ccc(O)cc2)c2ccccc21 | 99 | n | n | n | n
Cc1cc(=O)[nH]c(N/N=C/c2ccc(O)c(O)c2)n1 | 99 | n | n | n | n
CCn1c2ccccc2c2cc(/C=N/n3cnnc3)ccc21 | x | n | n | n | n
COc1ccccc1C(=O)NCCC(=O)N(C)Cc1ccc(C)o1 | n | n | n | n | n
COc1cc(C(=O)NCC(=O)N/N=C(/C)c2ccc3c(c2)CCCC3)cc(OC)c1OC | n | n | n | n | n
CCCCOc1ccc(CSc2nc(C)[nH]c2[N+](=O)[O-])cc1[N+](=O)[O-] | 98.7 | n | n | n | n
CCN(c1ccccc1)S(=O)(=O)c1ccc(C(=O)N(CCCN(C)C)c2nc3cc4c(cc3s2)OCO4)cc1 | n | n | n | n | n
CCCCCn1c(SCc2ccncc2)nc2cc(C(=O)NCc3ccco3)ccc2c1=O | n | n | 16 | n | n
Cc1cc(C(=O)Nc2nnc(-c3ccccc3)s2)no1 | 93 | x | n | n | n
CCCNC(=S)N(Cc1cc2cc(C)ccc2n2nnnc12)CC(C)(C)CN(C)C | n | n | n | n | n
COCCCNC(=S)N1CCN(c2ccccc2)CC1 | 97 | n | n | n | n
CCN1CCN(S(=O)(=O)c2ccc(Cl)c(C(=O)Nc3cc(Cl)ccc3N3CCOCC3)c2)CC1 | n | n | n | n | n
O=C1NCCCCC1NS(=O)(=O)c1cccc2ccccc12 (stereo not drawn) | x | x | n | n | n
SMILES | ALR H2O2 inh | CSC inhib | PP1 inh | Calb FLC | PP5 primary
Cc1cc(NC(=O)Nc2cccc(Cl)c2)n(-c2ccccc2)n1 | n | n | n | n | n
CCOC(=O)/C=C/c1nc(C(=O)OCC)c(C)c(=O)[nH]1 | 97 | n | n | n | n
Cc1cc(C)c(C)c(S(=O)(=O)N2CCN(c3ccc(O)cc3)CC2)c1C | n | 85 | n | n | n
CCN(CC)c1ccc(/C=C2\CCC(/C=N/NC(=O)c3ccc(=O)n(C)c3)=C2N2CCOCC2)cc1 | 99.6 | n | n | n | n
O=C(Nc1nc2ccccc2[nH]1)NC1CCCCC1 | n | n | n | n | n
Cc1cn2nc(N)c3ccccc3c2n1 | n | n | n | x | n
O=S(=O)(NCC(c1cccnc1)N1CCN(c2ccccc2)CC1)c1cccs1 (stereo not drawn) | 98 | n | n | n | n
O=C(N/N=C/c1cc(Br)c(O)c(Br)c1)c1cc2c(ccc3ccccc32)o1 | n | n | x | 109 | x
Cc1ncc(CN2CCCC(C(=O)Nc3ccc(-c4cccc(F)c4)cc3)C2)s1 (stereo not drawn) | n | 101 | x | n | x
c1ccc(-c2cn(-c3ccccc3)c3[n+]2CCCS3)cc1 | n | n | n | n | n
CCCCOC(=O)NS(=O)(=O)c1sc(CC(C)C)cc1-c1ccc(Cn2c(CC)nc3c(C)cc(C)nc32)cc1 | x | 100 | n | x | n
C[C@@H](CSc1ccc(Br)cc1)CN1CC[C@H](NC(=O)OCc2ccccc2)CCC1=O | n | 91 | x | x | x
Cn1cnc(Sc2ncnc3nc[nH]c23)c1[N+](=O)[O-] | n | 84 | n | n | n
CCN(CC)c1ccc(N=Cc2ccccc2[N+](=O)[O-])cc1 | 87 | n | n | n | n
Oc1ccc(/C=N/N2CCN(Cc3ccccc3)CC2)cc1 | 82 | n | n | n | n
COc1cccc(NC(=O)CSc2nccn2-c2cccc(OC)c2)c1 | 97.6 | n | n | n | n
Cc1nn(CC2CCCCC2)c(N)c1-c1ccccc1 | 98 | n | n | n | n
O=C(CN1C(=O)NC2(CCCCCCC2)C1=O)NCc1cccs1 | n | n | n | n | n
O=C1c2ccccc2C(=O)N1CCSc1nnc(-c2ccco2)n1Cc1ccccc1 | n | n | n | u | n
CCOCC(=O)Nc1c(C(=O)Nc2ccc3c(c2)OCO3)oc2ccccc12 | n | n | n | n | n
CCN1C(=O)OC2(CCCCC2)C1(C)O (stereo not drawn) | n | n | n | x | n
CCCCN1CC(O)=C(c2nc(-c3ccc(Cl)cc3)cs2)C1=N | n | n | n | n | n
O=C1CS/C(=N/N=C/c2ccco2)N1Cc1ccc(F)cc1 | 90 | n | n | n | n
COc1cccc(NC(=O)CN2C(=O)NC3(CCCCCC3)C2=O)c1 | n | n | x | x | x
CC12CCC(C(=O)N3CCCCC3)(CC1=O)C2(C)C (stereo not drawn) | n | n | n | n | n
SMILES | ALR H2O2 inh | CSC inhib | PP1 inh | Calb FLC | PP5 primary
COc1ccc(N2CCN(CCCNC(=O)C3(S(=O)(=O)c4ccc(Cl)cc4)CC3)CC2)cc1 | 85.5 | n | n | n | n
COc1cccc(CN(C(=O)c2ccccc2Br)C2CCS(=O)(=O)C2)c1 (stereo not drawn) | n | n | n | n | n
CC(=O)Nc1ccc(SCC(=O)Nc2ccccc2-c2ccccc2)cc1 | 98 | x | n | n | n
CCn1c(/C=C/N(C(C)=O)c2ccccc2)[n+](CC)c2ccc(Cl)cc21 | n | n | n | n | n
Cn1c(SCc2ccccc2)nnc1-c1ccc2c(c1)OCO2 | n | n | n | n | n
CCOCCCNC(=O)c1ccc2c(=O)n(CCCOCC)c(=S)[nH]c2c1 | n | n | n | n | n
